The values below come from PubChem BioAssay (EPA / NIEHS).

SMILES strings stand for the structures. Where “and” joins values, the source holds several entries; their conditions need not be identical. Equal values may be shown once. Results filed as inconclusive are left out. A structure can be active in one record and inactive in another. Calls of active or inactive are those of the source. How the source made its calls: active means hit-call score of the fitted dose curve at least 0.9, where 1 is the maximum; inconclusive means response in the unintended direction; inactive means score below 0.9.

Chain of Peroxisome proliferator-activated receptor gamma (Homo sapiens) (P37231 whole entry, looked up, the tested form may be a part): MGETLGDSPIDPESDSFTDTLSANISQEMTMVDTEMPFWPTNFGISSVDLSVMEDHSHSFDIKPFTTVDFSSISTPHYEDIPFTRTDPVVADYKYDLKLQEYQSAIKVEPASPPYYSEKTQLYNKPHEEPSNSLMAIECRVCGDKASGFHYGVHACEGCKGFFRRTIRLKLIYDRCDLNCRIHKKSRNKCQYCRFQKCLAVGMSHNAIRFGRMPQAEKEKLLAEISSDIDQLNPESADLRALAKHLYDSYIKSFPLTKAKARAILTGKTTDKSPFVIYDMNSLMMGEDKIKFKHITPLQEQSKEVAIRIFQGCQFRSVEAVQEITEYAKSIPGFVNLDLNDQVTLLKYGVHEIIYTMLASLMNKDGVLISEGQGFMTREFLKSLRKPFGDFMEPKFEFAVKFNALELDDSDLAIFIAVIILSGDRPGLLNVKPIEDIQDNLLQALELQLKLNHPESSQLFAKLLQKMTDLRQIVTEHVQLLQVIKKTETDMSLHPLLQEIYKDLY

In the first assay the target is Retinoic acid receptor alpha (Homo sapiens) (UniProt P10276). The assay can be described thus: ATG_RARa_TRANS: Attagene TRANS-FACTORIAL HepG2 Assay for human Retinoic Acid Receptor alpha (RARa) (AID 2283005). An outline of the steps: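 HepG2 cells transiently transfected with multiple reporter units expressing chimeric RARα-GAL4 fusion, with GAL4-UAS-driven reporters. After 24 h compound exposure, reporter mRNA induction quantified by RT-PCR and capillary electrophoresis with fluorescent labeling; gain-of-signal fitted relative to DMSO control.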
Chain of Retinoic acid receptor alpha (Homo sapiens) (P10276 whole entry, looked up, the tested form may be a part): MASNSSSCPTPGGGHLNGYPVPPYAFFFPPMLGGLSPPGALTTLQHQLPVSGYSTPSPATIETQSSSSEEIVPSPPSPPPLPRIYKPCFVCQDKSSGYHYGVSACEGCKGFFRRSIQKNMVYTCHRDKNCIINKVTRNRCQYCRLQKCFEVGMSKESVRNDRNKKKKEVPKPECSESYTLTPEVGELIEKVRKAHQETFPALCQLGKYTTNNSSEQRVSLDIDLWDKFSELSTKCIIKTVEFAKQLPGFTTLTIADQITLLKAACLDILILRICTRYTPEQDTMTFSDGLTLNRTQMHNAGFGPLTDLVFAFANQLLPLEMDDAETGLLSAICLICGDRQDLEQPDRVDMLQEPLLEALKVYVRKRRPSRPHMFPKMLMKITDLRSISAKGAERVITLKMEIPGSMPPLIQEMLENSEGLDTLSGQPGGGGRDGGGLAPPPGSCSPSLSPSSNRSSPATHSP
With `CCO[Si](C)(C)OCC`, the call was inactive. Regarding `O=C(F)C(F)(F)C(F)(F)C(F)(F)C(=O)F`, the call was inactive. Take `CC1CCC(C(=O)O)CC1` (stereo not drawn): the result was inactive. Same read-out and setting: to `CCC1CO1` (stereo not drawn) belongs “inactive”. Turning to `CCO[Si](CCC1CCC2OC2C1)(OCC)OCC` (stereo not drawn), the call was inactive. Regarding `CC1=CC(=O)c2ccccc2C1=O`, the result was inactive. For the molecule `CCc1cccc(CC)c1N(COC)C(=O)CS(=O)(=O)O`, the result was inactive. Turning to `CC(C)CCOCCC(C)C`, the call was inactive. As for `OCC1CCC(CO)CC1` (stereo not drawn), the result was inactive. On to `CCCCCCCCCCCCOC(=O)c1cc(O)c(O)c(O)c1`, for which the molecule was called inactive. With `FC(F)(F)C1(F)C(F)(F)C(F)(F)C(F)(F)C(F)(C(F)(F)F)C1(F)F` (stereo not drawn), the molecule was called inactive. Regarding `CCC(=O)O`, the result was inactive. With `CCCCCCC(C)(C)C(=O)O`, the outcome was inactive.

The target in the next assay is Peroxisome proliferator-activated receptor gamma (Homo sapiens) (UniProt P37231). In words: ATG_PPARg_TRANS: Attagene TRANS-FACTORIAL HepG2 Assay for human Peroxisome Proliferator-activated Receptor-gamma (PPARg) (AID 2283007). In a few lines:
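After 24 h of chemical exposure, transfected HepG2 cells carrying PPARγ-Gal4 chimera reporter constructs are lysed for RNA. Reporter transcripts are measured by RT-PCR and capillary electrophoresis with fluorescent labelling, and gain of signal is fitted versus DMSO.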
With `CC1CCC(C(=O)O)CC1` (stereo not drawn), the molecule was classed as inactive. As for `COCC1CCC(CO)CC1` (stereo not drawn), the molecule was classed as inactive.

Turning to `O=CC(F)(F)C(F)(F)C(F)(F)F`, the molecule was called inactive. Consider `NS(=O)(=O)O`, for which the result was inactive. Still for that read-out and setting: to `COC(=O)CC(C(C)=O)C(=O)OC` (stereo not drawn) belongs “inactive”; to `CCO[Si](CCC1CCC2OC2C1)(OCC)OCC` (stereo not drawn), “inactive”; to `CC1=CC(=O)c2ccccc2C1=O`, “inactive”. Take `O=c1cc(-c2ccccc2)oc2ccc3ccccc3c12`: the AC50 was 708 nM (active) and the molecule was called inactive. In the case of `C=C(c1ccc(C(=O)O)cc1)c1cc2c(cc1C)C(C)(C)CCC2(C)C`, the AC50 was 11.1 µM (active) and 14.2 µM (active). Regarding `O=S(=O)(O)c1ccccc1`, the call was inactive.

For the molecule `CCCCCC(C)OC(=O)COc1ccc(Cl)c2cccnc12` (stereo not drawn), the AC50 is 34900 nM (active). On to `CCc1cccc(CC)c1N(COC)C(=O)CS(=O)(=O)O`, for which the molecule was classed as inactive. As to `CCCCCCCCC1CCC(=O)O1` (stereo not drawn), the result was inactive. In the case of `CNNCc1ccc(C(=O)NC(C)C)cc1`, the result was inactive.

Broadly, the AC50 is the midpoint of the concentration-response curve, whichever way the signal moves.
